This note sets out measurements from PubChem BioAssay (NCATS).

A number with no mark means an inactive call. Records with an inconclusive call do not appear. Activity calls are given as the source filed them. Calls come from the whole dose curve; as a rule, active = well fitted curve in the direction sought with a large enough effect; inconclusive = small, poorly fitted or top-dose-only effect, or another doubt; inactive = no such curve, though single readings can be large; an effect the other way counts as inactive or inconclusive.

Assay [1] addresses Glutathione peroxidase 1 (Homo sapiens) (UniProt P07203). Description: Primary qHTS Assay for Inhibitors of Recombinant Selenoprotein Glutathione Peroxidase 1 (GPX1) (AID 1845191). For activity, negative = inhibition: % is set by controls: 0 for no effect and ±100 for the full control effect. Note: nearly all actives have a fitted effect of over 65% in size. The gist of the method:
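GR-coupled assay: compounds preincubated 30 min at room temperature with GPX1, then reaction started with CHP; final 10 nM GPX1, 1 mM GSH, 0.5 mM CHP, 0.5 mM NADPH, 100 nM GR, 0.01% BSA, pH 7.5 Tris buffer. NADPH fluorescence (340/450 nm) read at 0 and 15 min.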
Background: In qHTS, concentration-response curves come from the screen itself.

Assay [2] deals with Phospholipid hydroperoxide glutathione peroxidase GPX4 (Homo sapiens) (UniProt P36969). Description: Primary qHTS Assay for Inhibitors of Recombinant Selenoprotein Glutathione Peroxidase 4 (GPX4) (AID 1845192). For activity change, negative = inhibition: series mostly up to about 50 µM; % is set by controls: 0 for no effect and ±100 for the full control effect. Note: nearly all actives have a fitted effect of over 65% in size. The gist of the method: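 GR-coupled assay: recombinant GPX4 preincubated 30 min with compound at room temperature; final 200 nM GPX4, 1 mM GSH, 0.5 mM cumene hydroperoxide, 0.5 mM NADPH, 100 nM GR, 0.01% BSA, pH 7.5 Tris. NADPH fluorescence (340/450 nm) read at 0 and 15 min.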
Chain of Phospholipid hydroperoxide glutathione peroxidase GPX4 (Homo sapiens) (P36969 whole entry, looked up): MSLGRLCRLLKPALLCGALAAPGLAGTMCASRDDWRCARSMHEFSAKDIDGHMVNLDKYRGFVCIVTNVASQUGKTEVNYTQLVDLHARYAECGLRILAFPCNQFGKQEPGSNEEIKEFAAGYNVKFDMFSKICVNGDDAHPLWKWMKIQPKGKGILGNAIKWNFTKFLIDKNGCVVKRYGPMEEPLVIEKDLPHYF

The nature of assay [3]: Primary fluorescence-based thiol-reactive (MSTI) qHTS assay for identification of artifact compounds. (AID 1845221).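 For activity change, negative = thiol reactive: series mostly up to about 54 µM; thiol-reactive compounds lower the probe fluorescence signal.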 Note: nearly all actives have a fitted effect of over 65% in size. Note: potency is the fitted concentration of half-maximal effect. In short, it runs like this:
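Curve-fitted percent inhibition (4-parameter Hill) derived from fluorescence, Ex 525/Em 598 nm, scaled with Acetyl-MSTI and MSTI; 1 h incubation at room temperature.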

A short description of assay [4]: Primary redox qHTS assay for identification of artifact compounds. (AID 1845223).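 Note: 0% = DMSO and 100% = reference compound.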 In short, it runs like this:
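Amplex Red (25 uM) and HRP (250 mU/mL) in HBSS, with compounds for 15 min, then 250 uM DTT for 30 min, room temperature, dark. Fluorescence 525/598 nm read; normalized to DMSO and 10 uM DA3003; Hill fit.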

Assay [5] concerns the target Luciferin 4-monooxygenase (Photinus pyralis) (UniProt P08659). Briefly: Primary firefly luciferase (FLuc) qHTS assay for identification of artifact compounds. (AID 1845220).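 For activity change, negative = inhibition: series mostly up to about 54 µM; plate controls were DMSO vehicle for no effect and no enzyme for full effect.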 Note: nearly all actives have a fitted effect of over 60% in size. In short, it runs like this: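 D-luciferin and ATP (10 uM each, final) in Tris acetate buffer pH 7.6 were incubated with compounds for 15 min at room temperature. The reaction was started with 10 nM Photinus pyralis luciferase and luminescence read after 5 min. Percent inhibition was fitted to a 4-parameter Hill equation.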

Assay [6] has as its system Nanoluciferase (engineered Oplophorus gracilirostris luciferase). Description: Primary Nanoluciferase (NLuc) qHTS assay for identification of artifact compounds. (AID 1845222).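 For activity, negative = inhibition: series mostly up to about 54 µM; 0% = DMSO and -100% = no enzyme.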 Note: potency is the fitted concentration of half-maximal effect. The gist of the method: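 Diluted conditioned medium from NLuc-expressing S16 cells treated with compounds for 15 min at room temperature, then Nano-Glo substrate added; luminescence read after 5 min. Percent inhibition versus no-enzyme and DMSO controls fitted to 4-parameter Hill equation.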

Chain of Glutathione peroxidase 1 (Homo sapiens) (P07203 whole entry, looked up): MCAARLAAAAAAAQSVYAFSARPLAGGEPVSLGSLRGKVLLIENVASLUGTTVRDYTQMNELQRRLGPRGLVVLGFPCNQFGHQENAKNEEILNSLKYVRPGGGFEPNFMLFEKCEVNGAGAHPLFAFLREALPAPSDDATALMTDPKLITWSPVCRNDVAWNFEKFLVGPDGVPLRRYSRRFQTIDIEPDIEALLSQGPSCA

Turning to `O=C(N[C@H](Cc1ccccc1)C(=O)O)c1sc2cc(F)ccc2c1Cl`, the Potency entry in assay [1], in assay [2], in assay [3] and in assay [4] was “inactive” in each case.
Turning to `COc1cc(O)c(C(=O)O)c(CCc2ccccc2)c1`, the Potency entry in assay [1], in assay [2], in assay [3] and in assay [4] was “inactive” each time.
Turning to `CC(=O)NC(Cc1c[nH]c2ccccc(=O)c12)C(=O)O` (stereo not drawn), the Potency result in assay [1], in assay [5] and in assay [6] was “inactive” each time. The Potency in assay [3] is 5.32 µM (active).
`CCCCCOC(=O)Nc1nc(=O)n(C2O[C@H](C)[C@@H](O)[C@H]2O)cc1F` (stereo partly drawn): the Potency result in assay [2], in assay [5], in assay [3], in assay [6] and in assay [4] was “inactive” each time.
In the case of `COc1cc(C)c(C(=O)OC2C(C)OC(OC3CCC(C)C4C3C=C(C)C3/C(C)=C\CC/C(C)=C/C5(C)C=C(C(=O)O)C(C)CC56OC(=O)/C(=C(\O)C34C)C6=O)C(O)C2O)c(OC)c1` (stereo not drawn), the Potency entry in assay [2] was “inactive”. For the same compound, the activity change, negative = inhibition in assay [5] was 1.3% [at 11.6 µM]. In addition, the activity change, negative = thiol reactive in assay [3] was 142% [at 11.5 µM]. Besides, in assay [6], the activity, negative = inhibition was 4.78% [at 11.6 µM].
With `CC1(C)[C@H]2C[C@H](C/C=C\CCCC(=O)O)[C@@H](NC(=O)c3csc4ccc(O)cc34)[C@@H]1C2`, the Potency entry in assay [2], in assay [5], in assay [3], in assay [6] and in assay [4] was “inactive” in each case.
As to `C=CC(C)(O)CCC1C(C)(O)CCC2C(C)(C)CCCC21C` (stereo not drawn), the Potency result in assay [2], in assay [5], in assay [3], in assay [6] and in assay [4] was “inactive” in each case.
For the compound `COc1ccnc2[nH]cc(C(=O)C(=O)N3CCN(C(=O)c4ccccc4)CC3C)c12` (stereo not drawn), the Potency entry in assay [2], in assay [5], in assay [3], in assay [6] and in assay [4] was “inactive” throughout.
`COc1ccc2c(c1)C=C1Cn3c-2c(C2CCCCC2)c2ccc(cc23)C(=O)NS(=O)(=O)N(C)CCOCCN(C)C1=O`: the Potency result in assay [1], in assay [5] and in assay [6] was “inactive” each time.
For the compound `NC1=NC2(c3cc(NC(=O)c4ccc(F)cn4)ccc3F)COCC2CS1` (stereo not drawn), the Potency result in assay [2], in assay [5], in assay [3] and in assay [4] was “inactive” in each case.
As to `O=C(O)c1ccnc2cc(-c3nc4ccccc4n3CCN3CCCCC3)sc12`, the Potency result in assay [5], in assay [3], in assay [6] and in assay [4] was “inactive” in each case.
`COc1cc(/C=C/c2ccccc2)c(C(=O)O)c(O)c1CC=C(C)C`: the Potency entry in assay [2], in assay [5] and in assay [4] was “inactive” each time. For the same compound, the Potency in assay [6] was 13.2 µM (active).
As to `O=C(O)c1cccc(CN2C(=O)/C(=C(\c3ccccc3)c3ccc(Cl)cc3)c3ccccc32)c1`, the Potency result in assay [5] and in assay [6] was “inactive” throughout.
For the compound `CC(C)C[C@H](NC(=O)[C@@H]1O[C@H]1C(=O)O)C(=O)NCCCCN=C(N)N`, the Potency result in assay [2], in assay [5], in assay [3], in assay [6] and in assay [4] was “inactive” throughout.
For the compound `CC(C)C1CCC(C(=O)N[C@@H](Cc2ccccc2)C(=O)O)CC1` (stereo partly drawn), the Potency entry in assay [2], in assay [5], in assay [3] and in assay [6] was “inactive” each time.
For the compound `COC(=O)C1C(O)CCC2CN3CCc4c([nH]c5ccccc45)C3CC21` (stereo not drawn), the Potency result in assay [2], in assay [5] and in assay [6] was “inactive” each time.
In the case of `CC(=O)Nc1cccc2c1c(Sc1ccc(Cl)cc1)c(C)n2CC(=O)O`, the Potency result in assay [2], in assay [5] and in assay [4] was “inactive” in each case.
`CC1(C)CC=C(c2cnc3ccccc3c2)c2cc(C(=O)Nc3ccc(C(=O)O)cc3)ccc21`: the Potency result in assay [2], in assay [5], in assay [3], in assay [6] and in assay [4] was “inactive” each time.
As for `CN1CCCC1Cc1c[nH]c2ccc(CCS(=O)(=O)c3ccccc3)cc12` (stereo not drawn), the Potency entry in assay [2], in assay [5], in assay [3], in assay [6] and in assay [4] was “inactive” each time.
Consider `Cc1sc(C)c(C(=O)NC2(c3ccc(C(=O)O)cc3)CC2)c1Cc1ccc(C(F)(F)F)cc1`, for which the Potency result in assay [2], in assay [5], in assay [3] and in assay [4] was “inactive” throughout. For the same compound, the Potency in assay [6] is 4.78 µM (active).
With `COC(=O)C1=CO[C@@H](O[C@@H]2O[C@H](CO)[C@@H](O)[C@H](O)[C@H]2O)C2C1CC(O)C2C` (stereo partly drawn), the Potency entry in assay [2], in assay [5], in assay [3], in assay [6] and in assay [4] was “inactive” each time.
